From PubChem BioAssay AID1621 (Southern Research Specialized Biocontainment Screening …, 2009)
In all, about 290,000 compounds went through this assay and about 60 (0.02%) were called active. Another 1% or so got no clear call; they are omitted. No rule for the calls is given here. These entries were drawn from the full list. Measured potencies and affinities stand elsewhere.

Assay: West Nile virus antiviral activity, cell-based, CPE readout (AID 1621)
Details: West Nile virus-infected cells, at 10 µM, hits give high values

CPE inhibition, inactive:
O=C(CCn1c(=S)[nH]c2ccccc2c1=O)N1CCCCC1 0%, O=C(N/N=C\c1ccc(S(=O)(=O)O)o1)c1ccc2c(c1)OCO2 -0.67%, CCN1CCN(CCNC(=O)c2ccc(/C=C3/Sc4ccccc4N(Cc4ccccc4C)C3=O)cc2)CC1 -0.85%, O=C(NCCN1CCOCC1)c1ccc(/C=C2\Sc3ccccc3N(Cc3ccccc3F)C2=O)cc1 2.03%, CC(NS(=O)(=O)c1ccc(Cl)cc1)C(c1cccs1)N1CCN(C)CC1 (stereo not given) -0.37%, CCCCOc1cccc(C(=O)Nc2ccc(S(=O)(=O)Nc3nnc(CC)s3)cc2)c1 -0.64%, COc1ccc(N=C2CC(C)(C)CC(=O)/C2=C(/O)c2ccccc2)cc1 -0.15%, COC(=O)c1scc(C)c1NC(=O)Nc1ccccc1 1.33%, O=C(NC1CCCC1)C(c1cccs1)N(CC1CCCO1)C(=O)Cc1cccs1 (stereo not given) -0.52%, Cc1cc(C)c(S(=O)(=O)n2c([N+](=O)[O-])cnc2C)c(C)c1 1.59%, CN1CCN(C(=O)c2ccccc2NC(=O)c2sc3ccccc3c2Cl)CC1 -1.33%, CN1CCN(c2ccccc2NC(=O)c2sc3ccccc3c2Cl)CC1 -0.79%, O=C(O)C1CCCN1C(=O)Nc1ccc(F)cc1 (stereo not given) -0.08%, CCN1CCN(CCNC(=O)c2ccc3nc(-c4cccc(C)c4)c(-c4cccc(C)c4)nc3c2)CC1 -1.29%, COc1ccc(-c2nc3ccc(C(=O)NCCCN4CCOCC4)cc3nc2-c2ccc(OC)cc2)cc1 0.5%, c1ccc(OCCCCn2cnc3ccccc32)cc1 -0.39%, O=C(c1ccco1)c1cn[nH]c1-c1ccc(Cl)cc1O 0.03%, CC(=O)NCC(=O)NC(C(=O)Nc1ccc2c(c1)OCCO2)c1ccc(C)cc1 (stereo not given) -0.73%, Cc1ccc(S(=O)(=O)N(C)C)cc1NC(=O)c1ccncc1 0.43%, CN(C)S(=O)(=O)c1cccc(NC(=O)c2cncc(Br)c2)c1 0.06%, C/C=C/c1ccc(OCCCNC(C)CC)c(OC)c1 (stereo not given) -0.34%, CC(/C=C/c1ccco1)=N\NC(=O)CNc1cccc(C)c1 -0.57%, CCCCOP(=O)(c1ccc(N(C)C)cc1)C(O)c1ccc(OC)cc1 (stereo not given) -0.79%, Cc1ccccc1NC1=CC(=O)CC(C)(C)C1 -0.82%, COc1cc(CNC(C)(C)CO)cc(Br)c1OCc1ccccc1 -0.18%, COc1cc(CNC(C)(C)CO)cc(Br)c1OCc1ccc(Cl)cc1Cl 15.4%, CC1C(O)=C(c2nc3ccccc3[nH]2)C(=N)N1c1ccccc1 (stereo not given) 1.12%, CC(O)CNc1ccc(-c2n[nH]c(=O)c3ccccc23)cc1[N+](=O)[O-] (stereo not given) -1.06%, CCCn1c(SCC(=O)N(CC)CC)nnc1-c1ccncc1 -0.86%, O=C(NCCCN1CCCC1)c1cc2c(Cl)nc3ccccc3c2s1 0.85%, CC1CCN(CCCNC(=O)c2cc3c(Cl)nc4ccccc4c3s2)CC1 3.15%, CNC(=O)OC(C)CNS(=O)(=O)c1ccc(C)cc1 (stereo not given) -0.03%, CCc1c(C(=O)Nc2ncn(Cc3cccc(C)c3)n2)csc1C -0.2%, COc1ccccc1C(=O)NCCC(=O)NCCc1ccccc1 0.26%, Cc1ccc(NC(=O)[C@H](Cc2ccccc2)NC(=O)[C@@H]2Cc3ccccc3CN2)c(C)c1 -0.41%, Cc1cc(C)cc(NC(=O)[C@H](Cc2c[nH]c3ccccc23)NC(=O)[C@@H]2Cc3ccccc3CN2)c1 -1.23%, CCOC(=O)c1ccc(NC(=S)N(CCCN2CCN(CC)CC2)Cc2ccco2)cc1 -0.57%, COc1cc2c(cc1OC)-c1cc(Nc3ccc(C(=O)O)cc3)nc(=O)n1CC2 -0.34%, CC(C(=O)Nc1cccc(S(=O)(=O)N2CCOCC2)c1)N1CCN(c2ccc(F)cc2)CC1 (stereo not given) -1.17%, CCOCC(=O)Nc1cccc(SC)c1 0.36%, CCN(CCN1CCCC1)C(=O)c1cc(COc2ccccc2SC)on1 -1.45%, O=C(COc1ccc(Cl)cc1)NC1=NN(c2ccccc2)C(=O)C1 -0.49%, Nc1nc(NCCO)nc(NC2CCCCC2)c1[N+](=O)[O-] 1.53%, CN(C)CCCNc1nc(N)c([N+](=O)[O-])c(NC2CCCCC2)n1 1.01%, CC(C)OC(=O)CC(=O)CSc1nc(-c2ccc(F)cc2)cc(-c2ccccc2)c1C#N -0.46%, O=S(=O)(CCSc1ccc(C(F)(F)F)cn1)c1ccc(Cl)cc1 -0.47%, CCCN(CCC)CCCNC(=S)Nc1ccc2nc(N3CCN(C)CC3)cc(C)c2c1 0.29%, CCCN(CCC)CCCNC(=S)Nc1ccc2nc(N3CCN(CC)CC3)cc(C)c2c1 3.38%, CCC(C)NC(=O)C1CCCN(S(=O)(=O)c2ccc(-n3cnnn3)cc2)C1 (stereo not given) 0.81%, Cc1ccc(S(=O)(=O)NNC(=O)Nc2cccc(F)c2)c(C)c1 0.14%
